Source: PubChem BioAssay (Tox21)
Records with an inconclusive call do not appear. Activity calls are given as the source filed them. Unless noted, calls follow the shape of the dose curve; as a rule, active = well fitted curve in the direction sought with a large enough effect in the repeat runs; inconclusive = weak or mixed curves; inactive = flat fitted curve, though single readings scatter.

How the values were obtained:
[1] = qHTS assay to test for compound auto fluorescence at 535 nm (green) in HEK293 cells (AID 720680); conditions: green autofluorescence 485/535 nm; series mostly up to 91.3 µM
[2] = qHTS assay to test for compound auto fluorescence at 460 nm (blue) in HEK293 cell free culture (AID 720681); conditions: cell-free medium, autofluorescence 405/460 nm (blue); series mostly up to 91.3 µM
Method in brief: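 Compounds were added to cell-free DMEM with 10% FBS and fluorescence read directly. The blue channel used 405 nm excitation and 460 nm emission, with triamterene as the reference fluorophore.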

[3] = qHTS assay to test for compound auto fluorescence at 535 nm (green) in HEK293 cell free culture (AID 720682); conditions: cell-free medium, green autofluorescence 485/535 nm, stronger effect = higher value; series mostly up to 91.3 µM
Method in brief: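 Measurement is a direct plate read of green fluorescence (485 nm in, 535 nm out) after compound addition to serum-supplemented DMEM lacking cells, with fluorescein used to express intensities.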

[4] = qHTS assay to test for compound auto fluorescence at 590 nm (red) in HEK293 cell free culture (AID 720683); conditions: cell-free medium autofluorescence, Ex540/Em590 red; series mostly up to 91.3 µM
Method in brief: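 Cell-free wells of DMEM with 10% FBS received compound, and intrinsic fluorescence was read at excitation/emission 540/590 nm. Values expressed as equivalence to Rose Bengal sodium.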

[5] = qHTS assay to test for compound auto fluorescence at 590 nm (red) in HepG2 cell free culture (AID 720684); conditions: cell-free medium autofluorescence, red 540/590 nm; series mostly up to 91.3 µM
Method in brief: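 Rose Bengal sodium served as the reference for red signal. Test compounds were dispensed into serum-containing MEM (10% FBS) without cells, and plates were read at 540/590 nm.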

[6] = qHTS assay to test for compound auto fluorescence at 535 nm (green) in HepG2 cell free culture (AID 720686); conditions: Cell-free medium, green autofluorescence 485/535 nm; series mostly up to 91.3 µM
[7] = qHTS assay to test for compound auto fluorescence at 460 nm (blue) in HepG2 cells (AID 720687); conditions: autofluorescence 405/460 nm, 1 h; series mostly up to 91.3 µM
Method in brief: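 HepG2 cells in MEM with 10% FBS, attached overnight at 37 C, were exposed to compound or DMSO for 1 hr at 37 C, 5% CO2. Blue fluorescence was read at 405/460 nm, with triamterene as reference fluorophore.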

[8] = molecular target: Glucocorticoid receptor (Homo sapiens) (UniProt P04150); experiment: qHTS assay to identify small molecule agonists of the glucocorticoid receptor (GR) signaling pathway (AID 720691; active = well fitted activation curve with a large enough effect in the signal ratio in the repeat runs, not every such curve was filed as active; the % refers to the signal ratio); conditions: GR-bla HeLa, beta-lactamase reporter ratio, 18 h; activation: at 62.4 µM (top of the series) unless noted
Method in brief: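 Compounds in DMSO, alongside positive controls, were added to GR-bla HeLa reporter cells and incubated 18 h at 37 C; GRE-driven beta-lactamase was detected by fluorescence after 2 h with FRET substrate at room temperature.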

[9] = molecular target: Glucocorticoid receptor (Homo sapiens) (UniProt P04150); experiment: qHTS assay to identify small molecule antagonists of the glucocorticoid receptor (GR) signaling pathway (AID 720692; active = well fitted inhibition curve with a large enough effect in the signal ratio in the repeat runs, not every such curve was filed as active; the % refers to the signal ratio); conditions: GR-bla HeLa, beta-lactamase FRET ratio, dexamethasone-stimulated, 18 h; series mostly up to 58.5 µM
Method in brief: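 In a 1536-well cell format, compounds were added 4 h after seeding GR-bla HeLa cells, together with dexamethasone at 5 nM final; reporter activity was measured by FRET-substrate fluorescence following 18 h at 37 C.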

[10] = qHTS assay to test for compound auto fluorescence at 460 nm (blue) in HepG2 cell free culture (AID 720685); conditions: Cell-free culture medium, blue autofluorescence 405/460 nm; series mostly up to 91.3 µM
Method in brief: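 Cell-free plates of MEM plus 10% FBS received 23 nL compound or DMSO vehicle; blue-channel (405/460 nm) intensity scored against triamterene as reference fluorophore.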
% is scaled to controls: 0 for no effect and ±100 for the full control effect.

Sequence of Glucocorticoid receptor (Homo sapiens) (P04150 whole entry, looked up): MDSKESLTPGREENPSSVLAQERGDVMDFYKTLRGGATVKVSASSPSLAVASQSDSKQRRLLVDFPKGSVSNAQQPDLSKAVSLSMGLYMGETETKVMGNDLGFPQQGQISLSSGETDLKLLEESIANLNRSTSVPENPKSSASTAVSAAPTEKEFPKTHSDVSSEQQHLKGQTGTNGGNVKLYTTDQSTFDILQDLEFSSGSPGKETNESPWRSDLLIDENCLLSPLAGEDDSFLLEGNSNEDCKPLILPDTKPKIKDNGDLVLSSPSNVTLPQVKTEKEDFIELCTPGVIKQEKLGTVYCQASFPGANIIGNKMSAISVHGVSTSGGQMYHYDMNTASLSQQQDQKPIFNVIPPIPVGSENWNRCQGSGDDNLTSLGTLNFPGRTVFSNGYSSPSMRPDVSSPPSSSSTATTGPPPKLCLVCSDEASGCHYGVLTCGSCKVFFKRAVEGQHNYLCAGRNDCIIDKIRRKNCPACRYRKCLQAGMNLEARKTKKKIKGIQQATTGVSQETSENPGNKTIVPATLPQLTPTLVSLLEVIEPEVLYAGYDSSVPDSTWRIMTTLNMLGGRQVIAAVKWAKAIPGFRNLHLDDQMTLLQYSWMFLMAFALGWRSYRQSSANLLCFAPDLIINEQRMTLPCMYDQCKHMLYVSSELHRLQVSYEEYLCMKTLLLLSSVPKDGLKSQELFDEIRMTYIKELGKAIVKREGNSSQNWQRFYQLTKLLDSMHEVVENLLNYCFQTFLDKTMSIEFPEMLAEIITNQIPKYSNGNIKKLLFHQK

O=C(O)c1ccc(S(=O)(=O)O)cc1C(=O)O
inactive: outcome [1] | outcome [2] | outcome [3] | Potency [4] | Potency [5] | Potency [6] | outcome [7]

O=C(Nc1ccccc1)c1ccccc1O
inactive: outcome [1] | outcome [2] | outcome [3] | Potency [4] | Potency [5] | Potency [6] | outcome [7] | Potency [8]

O=C(O)c1ccco1
inactive: outcome [1] | outcome [2] | outcome [3] | Potency [4] | Potency [5] | Potency [6] | outcome [7]

NC(N)=NCCC[C@H](N)C(=O)O
inactive: outcome [1] | outcome [2] | outcome [3] | Potency [4] | Potency [5] | Potency [6] | outcome [7] | Potency [9]

C=CCOC(=O)CCC1CCCCC1
inactive: outcome [1] | outcome [2] | outcome [3] | Potency [4] | Potency [5] | outcome [7] | Potency [9]

CCCCO
inactive: outcome [1] | outcome [2] | outcome [3] | Potency [4] | Potency [5] | Potency [6]

CC(=O)c1ccc2c(c1)N(CCCN1CCC(CCO)CC1)c1ccccc1S2
inactive: fluorescence, % of fluorescein [1] -0.0765% [at 18.6 µM] | fluorescence, % of fluorescent control [2] -0.0632% [at 18.6 µM] | activity change [3] -0.164% [at 18.6 µM] | fluorescence, % of fluorescent control [4] -0.134% [at 18.6 µM] | fluorescence, % of Rose Bengal [5] 0.583% [at 18.6 µM] | fluorescence, % of fluorescein control [6] 0.041% [at 18.6 µM] | fluorescence, % of fluorescent control [7] -0.011% [at 18.6 µM] | Potency [8] | Potency [9]

O=[N+]([O-])c1cccc(S(=O)(=O)O)c1
inactive: outcome [1] | outcome [2] | outcome [3] | Potency [4] | Potency [5] | Potency [6] | Potency [9]

C=C1C(=C/C=C2\CCC[C@]3(C)[C@@H]([C@H](C)/C=C/[C@@H](O)C4CC4)CC[C@@H]23)C[C@@H](O)C[C@@H]1O
inactive: outcome [1] | outcome [2] | outcome [3] | Potency [4] | Potency [5] | outcome [7] | Potency [8]

COC(=O)c1ccc(I)cc1S(=O)(=O)NC(=O)Nc1nc(C)nc(OC)n1
inactive: outcome [1] | outcome [2] | outcome [3] | Potency [4] | Potency [5] | outcome [10] | outcome [7] | Potency [8] | Potency [9]

COc1cc(C(=O)OCCCN2CCCN(CCCOC(=O)c3cc(OC)c(OC)c(OC)c3)CC2)cc(OC)c1OC
inactive: outcome [1] | outcome [2] | outcome [3] | Potency [4] | Potency [5] | Potency [6] | outcome [7] | Potency [9]

CCOc1ccc(N)c([N+](=O)[O-])c1
inactive: outcome [1] | outcome [2] | Potency [4] | Potency [5] | outcome [10] | Potency [6]

CC(C)(C)OCC1CO1 (stereo unspecified)
inactive: outcome [1] | outcome [2] | outcome [3] | Potency [4] | outcome [10] | Potency [6] | outcome [7]

CC(C)(COC(=O)c1ccccc1)COC(=O)c1ccccc1
inactive: outcome [1] | outcome [2] | outcome [3] | Potency [4] | outcome [10] | Potency [6] | outcome [7] | Potency [8]

CCOC(=O)COC(=O)c1cc(Oc2ccc(C(F)(F)F)cc2Cl)ccc1[N+](=O)[O-]
inactive: outcome [1] | outcome [2] | outcome [3] | Potency [4] | outcome [10] | Potency [6] | outcome [7]

CCCCC/C=C\C/C=C\CCCCCCCC(=O)NC(C)c1ccccc1 (stereo unspecified)
inactive: outcome [1] | outcome [2] | outcome [3] | Potency [4] | outcome [10] | Potency [6] | outcome [7] | Potency [8]

Cc1ccc(N=Nc2c(O)c(C(=O)O)cc3ccccc23)c(S(=O)(=O)O)c1
inactive: outcome [1] | outcome [2] | outcome [3] | Potency [4] | outcome [10] | Potency [6]

Clc1ccc2c(c1)CCc1cccnc1C2=C1CCNCC1
inactive: outcome [1] | outcome [2] | outcome [3] | Potency [4] | outcome [10] | Potency [6] | outcome [7] | Potency [8]

CNC(=O)CN(CCN(CCN(CC(=O)[O-])CC(=O)NC)CC(=O)[O-])CC(=O)[O-].O.[Gd+3]
inactive: outcome [1] | outcome [2] | outcome [3] | Potency [4] | outcome [10] | Potency [6] | outcome [7] | Potency [9]
